Only some compounds are listed: those with a hit (about 2.4% of all), similar ones and a draw of the others.
D2 PAM-1 = positive allosteric modulators of human D2 dopamine receptor. HEK293 T-REx D2, calcium flux, EC20 dopamine potentiation. potentiation, % at 10 µM. 340,000 compounds, 0.34% hits. AID 485347;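 active = potentiation over 3 SD above the plate norm, cut at about 30% in these data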; note: 0% is about no effect
Target sequence (P14416 whole entry, looked up): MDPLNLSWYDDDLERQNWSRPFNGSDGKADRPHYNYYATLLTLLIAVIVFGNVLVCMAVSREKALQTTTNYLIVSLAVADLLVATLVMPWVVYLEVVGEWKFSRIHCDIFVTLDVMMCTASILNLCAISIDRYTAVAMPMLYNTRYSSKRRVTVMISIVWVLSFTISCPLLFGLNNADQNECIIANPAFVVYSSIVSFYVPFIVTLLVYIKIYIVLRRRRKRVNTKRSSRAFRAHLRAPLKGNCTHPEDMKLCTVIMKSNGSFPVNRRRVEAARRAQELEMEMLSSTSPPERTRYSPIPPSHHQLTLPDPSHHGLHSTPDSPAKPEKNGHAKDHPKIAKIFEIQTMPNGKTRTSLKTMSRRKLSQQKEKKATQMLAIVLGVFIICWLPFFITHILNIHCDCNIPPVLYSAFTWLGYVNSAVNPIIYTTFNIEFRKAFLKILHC
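Calcium flux readout, no-wash dye, 1 read/s. Inducible HEK293 Trex D2 line, overnight 30 C. Compound alone 180 s (agonist flags), then EC20 dopamine, another 180 s to score potentiation.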
D2 ag-1 = agonists of human D2 dopamine receptor; 340,000 compounds, 0.53% hits; P14416; AID 485358; HEK293 T-REx D2 cells, calcium flux agonist mode; activation, % at 2 µM;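 active = activation over 3 SD above normal in the single-dose calcium agonist read, cut at about 30% in these data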; note: 0% is about no effect
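In this primary screen, compounds producing a positive calcium signal within 180 s of addition to tetracycline-induced, force-coupled HEK293 Trex D2 cells are flagged; cells are dye-loaded with a no-wash calcium kit beforehand.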
D2 PAM-2 = positive allosteric modulators of human D2 dopamine receptor; DiscoveRx D2 beta-arrestin cells, luminescence, 90 min; 100% = 57 uM dopamine signal; potentiation, % (concentration not given with the values); 360,000 compounds, 0.23% hits; AID 624464; in the data active = potentiation above about 50%
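D2 cells co-treated with compound plus 50 nM dopamine (EC20) for 90 min at 37 deg C to detect potentiation. Beta-arrestin recruitment was read as enzyme-fragment luminescence after 1 h at ambient temperature. Full response was set by 57 uM dopamine.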
D2 ag-2 = agonists of human D2 dopamine receptor (beta-arrestin); activation, % (concentration not given with the values); DiscoveRx PathHunter D2 beta-arrestin, luminescence, 90 min; 100% = 57 uM dopamine signal; 360,000 compounds, 0.084% hits; in the data active = activation above about 40%
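Agonist mode: compounds alone added to overnight-plated D2 PathHunter cells for 90 min at 37 C, with 57 uM final dopamine (EC100) defining full response. Beta-arrestin recruitment detected by chemiluminescent reagent, read after 1 h at ambient temperature.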
D2 antag = antagonists of human D2 dopamine receptor; P14416; HEK293 TREx D2 cells, calcium flux, dopamine EC80; inhibition, % at 10 µM; 340,000 compounds, 2% hits; AID 485344; in the data active = inhibition above about 30%; inactive = below that, where a call was filed; note: 0% is about no effect
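Read-out: kinetic calcium fluorescence (1 cycle/s) in inducible HEK293 T-REx D2 cells after an EC80 dopamine addition that followed 180 s compound preincubation. Loss of the dopamine response indicates antagonism.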
An asterisk follows results filed as active; ? = inconclusive; . = no result given; ! = not confirmed by another sample.

SMILES	D2 PAM-1	D2 ag-1	D2 PAM-2	D2 ag-2	D2 antag
COc1ccc(-c2cc(N)n(S(=O)(=O)c3c(F)c(F)c(F)c(F)c3F)n2)cc1OC	-4	3	-11	0	35*
O=S(=O)(Cc1ccc(Cl)cc1)c1ccccc1-c1nnc(-c2ccccc2)o1	8	1	10	1	55*
c1ccc(N2CCN(c3c4c(nc5ncnn35)CCC4)CC2)cc1	1	-1	4	1	-26
Cc1c(C(=O)NCc2ccccc2Br)oc2c1-c1[nH]ncc1CC2	-2	.	.	.	.
CCOC(=O)c1cc(C)[nH]c1C	9	0	-10	-20	-9
O=c1cc(-c2c(F)c(F)c(F)c(F)c2F)oc2c(F)c(F)c(F)c(F)c12	-12	18	.	.	56*
O=C(Nc1ccnn1C1CCN(Cc2ccccc2)CC1)C1CCCC1	-14	0	-39	-3	15
O=c1cc(CSc2ccc(S(=O)(=O)N3CCCCC3)cn2)nc2sccn12	33*	-1	0	-2	3
Cc1ccc(COC(=O)c2cccc(S(=O)(=O)N3CCCCC3)c2)cc1	13	-1	-20	-7	-15
CCN1/C(=C/C=C/c2oc3ccc4ccccc4c3[n+]2CC)Oc2ccc3ccccc3c21	-4	45*	0	3	7
O=C1CC(c2cccc(Cl)c2Cl)c2cc3c(cc2N1)OCCO3 (stereo unspecified)	-5	1	.	.	.
O=C(Cn1c(=O)oc2cc(S(=O)(=O)N3CCCCCC3)ccc21)Nc1cccc(C(F)(F)F)c1	-7	0	.	.	.
CCOC(=O)C1CCCN(Cc2cccc(Oc3ccccc3)c2)C1 (stereo unspecified)	-14	-2	-35	1	40*
CCOc1ccc(NC(=O)/C(C#N)=C/c2ccc(N3CCCC3)c(C)c2)cc1	-3	32*	6	6	38*
CCn1c(=O)c(C(=O)NNC(=O)c2ccccc2Cl)c(O)c2ccccc21	.	-3	-10	-2	-17
Cc1ccc(NC(=O)CCS(=O)(=O)c2ccc(Br)s2)c(Br)c1	-1	.	.	.	.
CCCCNC(=O)[C@@](CC)(ONc1ccccc1C(F)(F)F)c1cccc2ccccc12	-2	0	-14	-5	6
Cc1cc(C)cc(NC(=O)CSc2nc3nc(C)cc(C)c3c(=O)[nH]2)c1	-2	1	2	1	35*
Cc1[nH]c2ccccc2c1CCNC(=O)c1ccc2c(c1[N+](=O)[O-])C(=O)c1ccccc1C2=O	-9	0	93*	?	-5
CCC(=O)N1CCc2cc(S(=O)(=O)CCC(=O)NCCc3ccc(OC)c(OC)c3)ccc21	2	0	-13	0	37*
Cc1ccc(S(=O)(=O)N(C)C)cc1NC(=O)C1CCCC1	-11	1	-27	-11	-9
O=C(COC(=O)c1ccc(F)cc1F)NC1CC1	2	0	-3	-3	31*
C=CCc1cc(Cl)ccc1OCCN(C)C	-15	1	-14	-1	53*
Cc1ccccc1C(=O)c1cccn1CC(=O)NC1CCCC(C)C1C (stereo unspecified)	-2	0	-14	-6	-2
CCCCOc1ccccc1CC1C(=O)Nc2ccc(Br)cc21 (stereo unspecified)	16	-1	.	.	.
SMILES	D2 PAM-1	D2 ag-1	D2 PAM-2	D2 ag-2	D2 antag
CC(=O)c1cccc(CN2CCN(CCc3ccccc3)C(CCO)C2)c1 (stereo unspecified)	-17	1	-26	-3	34*
OCCN1CCN(CCCN2c3ccccc3Sc3ccc(Cl)cc32)CC1	-29	1	-30	1	86*
Cc1ccc(OCC(=O)N2CCN(C(=O)c3ccco3)CC2)cc1	1	0	-2	-2	-4
Cc1ccc(-n2c(SCC(N)=O)nc3c([nH]c4ccccc43)c2=O)cc1	32*!	0	-8	-5	-3
N/C(=N\OC(=O)c1ccco1)c1cccc([N+](=O)[O-])c1	-2	1	81*	?	-5
CC1CCN(C(=O)CCc2ccc(Oc3cc([N+](=O)[O-])cc([N+](=O)[O-])c3)cc2)CC1	.	.	84*	?	.
CCOc1cc(C)c(Cl)cc1S(=O)(=O)N(C)C	7	0	-3	0	49*
CCOC(=O)C1=C(C)NC(=S)N(C(C)=O)C1c1ccccc1 (stereo unspecified)	-1	0	-3	-1	32*
COc1cccc(NC(=O)C2C3C=CC(O3)C2C(=O)NCc2cccnc2)c1 (stereo unspecified)	-15	-1	-22	-2	44*
O=C(CCn1c(=O)oc2ccccc21)Nc1ccccc1	-2	1	-12	5	1
COCCn1nnnc1C(c1ccccc1OC)N1CCN(c2ccccc2F)CC1 (stereo unspecified)	-2	2	4	0	2
O=C(Nc1nnc(S(=O)(=O)N2CCCC2)s1)c1ccccc1Cl	-4	-2	-2	-5	35*
CCCCC(=O)Nc1ccc2oc(-c3ccncc3)nc2c1	.	.	-8	-2	.
O=C(NC1CC2CCCC(C1)N2Cc1cccs1)N1CCOCC1 (stereo unspecified)	.	.	-39	-2	.
COc1ccc(/C=C2/N=C(SCC(=O)Nc3cc(C)on3)N(c3ccccc3)C2=O)cc1	1	-1	7	0	32*
Cc1ccccc1NC(=O)c1ccccc1NC(=O)c1ccco1	5	0	-19	-2	-9
c1cnc2ccc(C(c3nnnn3C3CCCCC3)N3CCCCC3)cc2c1 (stereo unspecified)	42*	1	-18	-3	5
NC(=O)CC(NC(=O)c1ccc(Cl)cc1)C(=O)NCCc1ccc(S(N)(=O)=O)cc1 (stereo unspecified)	-5	0	-4	10	10
N/C(=N\OC(=O)c1ccco1)c1cccc(Br)c1	0	0	23	6	12
O=C(COc1ccccc1)NCC(c1ccco1)N1CCN(c2ccccc2F)CC1 (stereo unspecified)	-5	34*	-5	?	0
COc1cc2c(cc1OC)CN(CC(=O)NC(=O)NCc1ccccc1)CC2	25	2	-3	-2	0
Cc1ccc(CCNC(=O)CCS(=O)(=O)c2cc3c(cc2C)NC(=O)CO3)cc1	16	0	-6	0	43*
CCOC(=O)CCCSc1nnc(CCCCCN2C(=O)c3cccc4cccc(c34)C2=O)o1	8	0	1	-2	-1
Cc1cc(C)cc(N(CC(=O)N2CCCCCC2)S(C)(=O)=O)c1	-2	-1	2	7	34*
CCC(=O)N1CCc2cc(Br)cc(S(=O)(=O)N3CCN(c4cccc(Cl)c4)CC3)c21	13	1	.	.	.
Cc1ccc(Cn2c(C)c(CNCCCc3ccccc3)c(C(=O)O)c2C)cc1	1	-1	.	.	.
Cc1cccc(Cn2nnc3c2C(=O)c2ccccc2C3=O)c1	22	1	71*	7	-16
Cn1c(N)c(C(=O)/C=C/c2ccccc2)c(=O)[nH]c1=O	5	1	-2	-1	54*

Bioassay records: PubChem, National Center for Advancing Translational Sciences (NCATS)
